SMILES strings stand for the structures. Records with an inconclusive call do not appear. Activity calls are given as the source filed them. Unless noted, the call rests on the fitted dose curve; in most records, active means well fitted curve in the direction sought with a large enough effect; inconclusive means small, poorly fitted or top-dose-only effect, or another doubt; inactive means no such curve, though single readings can be large; an effect the other way counts as inactive or inconclusive.

Experiment [1] concerns the target ATP-dependent 6-phosphofructokinase (Trypanosoma brucei brucei) (UniProt O15648). Nature of the experiment: qHTS Assay to Find Inhibitors of T. brucei phosphofructokinase: hit validation (AID 492961).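 Further: luminescence reports ADP formed as PFK phosphorylates fructose-6-phosphate with ATP.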 Summed up:
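ADP-Glo luminescence read-out of ADP formed by 1.25 nM PFK from 0.1 mM ATP and 0.5 mM F6P (TEA pH 8.0, 45 min, RT). Compounds titrated; activity normalized to no-enzyme and full-enzyme controls.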

The nature of experiment [2]: S16 Schwann cell PMP22 intronic element beta-lactamase assay (AID 624044; calls by dose curve; further: nearly all actives have a fitted effect of over 15% in size). Put shortly: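 Beta-lactamase reporter under a PMP22 intronic regulatory element in stable S16 rat Schwann cells; 24 h compound exposure. 460 nm blue signal normalized between DMSO (0%) and potassium clavulanate, with 535 nm FRET tracking viability; curves classed by r2 and response.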
Experiment [3] deals with CP266. Briefly: qHTS profiling for inhibitors of Plasmodium falciparum proliferation (AID 504749). Further: nearly all actives have a fitted effect of over 60% in size. Further: potency means the concentration at half of the fitted maximal effect. The following applies: P. falciparum in erythrocytes, SYBR Green DNA, 72 h; series mostly up to 12.8 µM. Put shortly:
(§1)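 SYBR Green fluorescence of parasite DNA, read after lysis and overnight dark incubation, measured growth over 72 h in erythrocyte culture at 0.3% parasitemia and 2.5% hematocrit. Data normalised to DMSO and 0.29 uM artemisinin, with plate-drift correction.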
For orientation: qHTS replaces the single test concentration by a dilution series.

The subject of experiment [4] is CP297. The description is as above. The following applies: P. falciparum in erythrocytes, SYBR Green DNA, 72 h; series mostly up to 12.8 µM. Summed up: as §1
Experiment [5] relates to Dd2. Described as above. The following applies: P. falciparum in erythrocytes, SYBR Green DNA, 72 h; series mostly up to 12.8 µM. Summed up:
as §1

The test system of experiment [6] is HB3. Described as above. The following applies: P. falciparum in erythrocytes, SYBR Green DNA, 72 h; series mostly up to 12.8 µM. Put shortly:
as §1

For experiment [7], the system named is ATS189. The description is as above. The following applies: P. falciparum in erythrocytes, SYBR Green DNA, 72 h; series mostly up to 12.8 µM. Put shortly: as §1
The test system of experiment [8] is CP247. Described as above. The following applies: P. falciparum in erythrocytes, SYBR Green DNA, 72 h; series mostly up to 12.8 µM. Put shortly: as §1
Experiment [9] deals with CP250. The description is as above. The following applies: P. falciparum in erythrocytes, SYBR Green DNA, 72 h; series mostly up to 12.8 µM. Summed up:
as §1

Experiment [10] deals with CP335. Described as above. The following applies: P. falciparum in erythrocytes, SYBR Green DNA, 72 h; series mostly up to 12.8 µM. Summed up: as §1
Experiment [11] deals with TAB113. The experiment is described as above. The following applies: P. falciparum in erythrocytes, SYBR Green DNA, 72 h; series mostly up to 12.8 µM. Summed up: as §1
Experiment [12] has as its system ATS95. Described as above. The following applies: P. falciparum in erythrocytes, SYBR Green DNA, 72 h; series mostly up to 12.8 µM. Put shortly: as §1
For experiment [13], the system named is CP203. The description is as above. The following applies: P. falciparum in erythrocytes, SYBR Green DNA, 72 h; series mostly up to 12.8 µM. Summed up:
as §1

Experiment [14] has as its system CP260. Described as above. The following applies: P. falciparum in erythrocytes, SYBR Green DNA, 72 h; series mostly up to 12.8 µM. Put shortly:
as §1

Experiment [15] concerns DIV17. Described as above. The following applies: P. falciparum in erythrocytes, SYBR Green DNA, 72 h; series mostly up to 12.8 µM. Summed up: as §1
Experiment [16] deals with ICS. Described as above. The following applies: P. falciparum in erythrocytes, SYBR Green DNA, 72 h; series mostly up to 12.8 µM. Put shortly: as §1
Experiment [17] deals with P93_24. The description is as above. The following applies: P. falciparum in erythrocytes, SYBR Green DNA, 72 h; series mostly up to 12.8 µM. Put shortly:
as §1

The subject of experiment [18] is P94_40. The experiment is described as above. The following applies: P. falciparum in erythrocytes, SYBR Green DNA, 72 h; series mostly up to 12.8 µM. Summed up: as §1
Experiment [19] has as its system TAB165. The experiment is described as above. The following applies: P. falciparum in erythrocytes, SYBR Green DNA, 72 h; series mostly up to 12.8 µM. Put shortly: as §1
Experiment [20] is described as follows: Confirmation and Secondary Assay for Modulators of Hemoglobin Beta Chain Splicing at IVS2 654 locus (AID 910).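 Further: HeLa cells stably carrying EGFP split by mutant beta-globin IVS2-654 intron; per-well total GFP intensity by laser scanning cytometry after 2-day treatment.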 Put shortly: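 Readout: per-well total peak green fluorescence (488 nm ex, 500–520 nm em) from objects 5–250 µm, reflecting correct splicing of an EGFP-654 reporter. Compounds were applied for 2 days at 37 °C to overnight-plated HeLa EGFP-654 cells; controls were DMSO and 500 nM IVS2-654 PNA.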

Chain of ATP-dependent 6-phosphofructokinase (Trypanosoma brucei brucei) (O15648 whole entry, looked up): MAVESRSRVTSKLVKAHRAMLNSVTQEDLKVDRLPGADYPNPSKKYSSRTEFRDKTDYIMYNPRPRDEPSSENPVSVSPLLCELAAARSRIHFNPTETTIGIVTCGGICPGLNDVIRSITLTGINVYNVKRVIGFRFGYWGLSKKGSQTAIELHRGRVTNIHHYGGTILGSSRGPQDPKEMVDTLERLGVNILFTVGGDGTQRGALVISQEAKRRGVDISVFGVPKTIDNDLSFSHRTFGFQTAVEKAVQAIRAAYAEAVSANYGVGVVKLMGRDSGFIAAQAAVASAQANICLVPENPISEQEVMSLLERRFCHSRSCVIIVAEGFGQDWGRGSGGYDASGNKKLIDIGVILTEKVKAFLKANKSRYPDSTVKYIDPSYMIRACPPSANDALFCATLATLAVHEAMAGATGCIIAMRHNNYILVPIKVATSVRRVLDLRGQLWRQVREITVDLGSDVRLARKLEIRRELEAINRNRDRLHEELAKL

Take `CCN(CC)[C@@H](C)CN1c2ccccc2Sc2ccccc21`: the call in [1] was inactive. The Potency entry in experiment [2], in [3], in [4] and in experiment [6] was “inactive” each time. Further, the Potency in experiment [5] is 1.26 µM (active).
In the case of `CN1CCC[C@@H](CC2c3ccccc3Sc3ccccc32)C1`, the compound was classed as inactive in experiment [1]. The Potency entry in [2], in [7], in [8], in experiment [9], in experiment [3] and in experiment [4] was “inactive” each time. Further, the Potency entry in experiment [10], in experiment [6] and in experiment [11] was “inactive” each time.
As for `CO[C@]1(NC(=O)[C@H](C(=O)O)c2ccc(O)cc2)C(=O)N2C(C(=O)O)=C(CSc3nnnn3C)CO[C@H]21`, the result in [1] was inactive. The Potency entry in [2], in experiment [7], in [12], in [13], in [8] and in experiment [9] was “inactive” in each case. Besides, the Potency entry in experiment [14], in experiment [3], in [4], in experiment [10], in experiment [15] and in experiment [5] was “inactive” throughout. The Potency result in experiment [6], in experiment [16], in experiment [17], in experiment [18], in [11] and in [19] was “inactive” each time.
Turning to `COc1cc2ccc(=O)oc2c(O)c1O`, the Potency entry in [20] is “inactive”.
For `CCO[C@H]1O[C@@H]([C@H](COCc2ccccc2)OCc2ccccc2)[C@@H](OCc2ccccc2)[C@H]1O`, the compound was called inactive in [1]. Besides, the Potency entry in experiment [2], in experiment [12], in experiment [13], in experiment [8], in experiment [9] and in experiment [14] was “inactive” in each case. Further, the Potency entry in experiment [4], in experiment [10], in experiment [5] and in [11] was “inactive” each time.
With `CCC(=O)[C@@]1(C)[C@H](C)C[C@@H]2[C@@H]3CCC4=CC(=O)C=C[C@@]4(C)[C@H]3[C@H](O)C[C@]21C`, the Potency result in [2], in experiment [7], in experiment [12], in experiment [13], in experiment [8] and in experiment [9] was “inactive” in each case. The Potency entry in [3], in experiment [4], in [15], in experiment [5], in experiment [6] and in experiment [18] was “inactive” throughout. The Potency result in experiment [11] and in experiment [19] was “inactive” each time. Also, the Potency in experiment [16] is 3.55 µM (active).
In the case of `COc1ccc2c(c1)N(C[C@@H](C)CN(C)C)c1ccccc1S2`, the result in [1] was inactive. The Potency result in [2], in experiment [7], in experiment [12], in experiment [13], in [8] and in experiment [9] was “inactive” throughout. Also, the Potency result in experiment [14], in experiment [4], in experiment [10], in [5], in [6] and in experiment [17] was “inactive” in each case. The Potency result in [18], in experiment [11] and in experiment [19] was “inactive” throughout.
For `O=C(O)[C@@H]1[C@@H]2C[C@H]3c4[nH]c5ccccc5c4CCN3C[C@@H]2CC[C@@H]1O`, the Potency result in [2], in [13], in [9], in experiment [5] and in [6] was “inactive” each time. For the same compound, the Potency in experiment [15] is 5.73 µM (active).
On to `O=C1OC(CO)C(O)C(O)C1O` (stereo not drawn), for which the Potency result in [20], in experiment [2], in experiment [7], in experiment [12], in experiment [13] and in [8] was “inactive” in each case. Also, the Potency entry in experiment [9], in experiment [14], in experiment [3], in experiment [4], in experiment [10] and in experiment [15] was “inactive” in each case. Besides, the Potency result in [5], in experiment [6], in experiment [16], in experiment [18], in experiment [11] and in experiment [19] was “inactive” throughout. Further, in [1], the outcome was inactive.

These data come from PubChem BioAssay (NCATS).
